About 940 (45%) of roughly 2,100 compounds were called active. About 48% were inconclusive and are not listed. The call rests on the fitted dose curve; in most records, active means well fitted inhibition curve with a large enough effect; inconclusive means small, poorly fitted or top-dose-only effect; inactive means no such curve, though single readings can be large or run the other way. The set was probably picked from earlier hits. This is one part of the list.
Potency means the concentration at half of the fitted maximal effect.

The assay in a line: Confirmatory qHTS for Inhibitors of ATXN expression. Further: nearly all actives have a fitted effect of over 65% in size.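 On activity change, negative = inhibition: 0% = DMSO vehicle wells and -100% = medium-only wells without cells.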 To be noted: ATXN2-luciferase reporter cells, luminescence, 24 h; series mostly up to 11.5 µM; activity change, negative = inhibition: at the top concentration. Summed up: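 A titration, incubated 24 h with reporter cells expressing ATXN2-luciferase. Luminescence (SteadyGlo) gives ATXN2 expression, multiplexed GF-AFC fluorescence gives viability; normalised to DMSO and medium-only wells.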
A general note: qHTS replaces the single test concentration by a dilution series.
In the case of `CCOC(=O)c1c(NC(=O)COC(=O)CNC(=O)c2ccco2)sc(C)c1C`, the Potency was 2.51 µM (active).

As to `O=C(CSc1n[nH]c(-c2ccccn2)n1)Nc1ccc(F)cc1`, the Potency is 8.91 µM (active).

As for `COC(=O)c1cc(=O)n(CCc2ccc(OC)c(OC)c2)c(=Nc2ccc(F)c(Cl)c2)s1`, the Potency is 3.16 µM (active).

Consider `CCn1c2ccccc2c2cc(/C=N/NC(=O)c3ccc(O)cc3)ccc21`, for which the Potency is 2.24 µM (active).

Consider `CC(C)CC(=O)NC(c1cccs1)c1ccc2cccnc2c1O` (stereo unspecified), for which the Potency was 0.398 µM (active).

As for `Cc1cc(C(=O)N/N=C/c2cc(Br)cc([N+](=O)[O-])c2O)c2ccccc2n1`, the Potency is 3.16 µM (active).

On to `Cc1cccc(OCCCC(=O)Nc2nc3ccccc3[nH]2)c1`, for which the Potency is 0.891 µM (active).

As to `CC(=O)Nc1cccc(-c2ccnc3c2CC(C)(C(=O)Nc2cccc(Oc4ccccc4)c2)O3)c1` (stereo unspecified), the Potency was 25.1 µM (active).

Take `S=C(NCCCN1CCOCC1)N1CCN(c2nc(-c3ccccc3)cs2)CC1`: the Potency was 11.2 µM (active).

With `O=C(Oc1c(CN2CCOCC2)cc(Cl)c2cccnc12)c1cccs1`, the Potency is 11.2 µM (active).

With `COc1ccccc1NCC(=O)N/N=C/c1c(O)ccc2ccccc12`, the Potency was 3.16 µM (active).

On to `CCCn1ncc(CN2CCC(C(=O)Nc3cccc(-c4cccc(F)c4)c3)CC2)c1C`, for which the Potency is 28.2 µM (active).

Take `CC(C)(C)c1ccc(Oc2ccc(N)cn2)cc1`: the Potency is 3.16 µM (active).

Turning to `COc1ccccc1N(CC(=O)N/N=C(\C)c1ccccc1O)S(=O)(=O)c1ccc(C)cc1`, the Potency was 15.8 µM (active).

On to `O=C(Nc1ccc(Cl)cc1)Nc1ccc(N2CCCC2)c(S(=O)(=O)Nc2ccccc2Cl)c1`, for which the Potency was 3.55 µM (active).

With `CC(=O)N(C1=C(Cl)C(=O)c2ccccc2C1=O)C1CCCCC1`, the Potency was 8.91 µM (active).

As for `O=C(N/N=C/c1cc(Br)cc(Cl)c1O)c1ccc2c(c1)OCO2`, the Potency was 3.98 µM (active).

`O=C(NC(=S)N1CCN(c2ccc(F)cc2)CC1)c1cccs1`: the “activity change, negative = inhibition” value is -6.64% (inactive).

As for `Cc1cc(C)c2nc(NNC(=O)c3ccc(S(=O)(=O)N4CC(C)CC(C)C4)cc3)sc2c1` (stereo unspecified), the Potency is 3.55 µM (active).

As to `O=C(CCCN1C(=O)S/C(=C\c2ccccc2)C1=O)NNC(=O)c1ccccc1O`, the Potency was 2.24 µM (active).

In the case of `CCC(C)(C)c1ccc(OCCCC[n+]2ccccc2)c(C(C)(C)CC)c1`, the Potency was 3.16 µM (active).

Regarding `CC(=O)C(C(C)=O)c1c(Cl)c(O)c(O)c2c(C(=O)c3ccccc3)coc12`, the Potency is 5.62 µM (active).

With `CCC(=O)NC(C)c1cc(Cl)c2cccnc2c1O` (stereo unspecified), the Potency was 1.78 µM (active).

For `O=C(N/N=C/c1cc([N+](=O)[O-])ccc1O)c1cccc2cc[nH]c12`, the Potency was 3.16 µM (active).

For `O=C(N/N=C/c1ccc(O)cc1O)c1ccc(CN2C(=O)c3cccc4cccc2c34)cc1`, the Potency was 2 µM (active).

As for `COc1ccc(-c2csc(N(CCCN(C)C)C(=O)c3ccccc3Cl)n2)cc1`, the Potency was 3.16 µM (active).

As for `Cn1c2c(c(=O)[nH]c1=O)C(c1cccc(O)c1)C1=C(N2)c2ccccc2C1=O` (stereo unspecified), the Potency was 3.98 µM (active).

Take `COc1cccc(-c2nc(N3CCN(C)CC3)c3ccccc3n2)c1O`: the Potency was 3.16 µM (active).

With `O=C(Nc1nnc(-c2ccc(F)cc2)o1)c1cc(Cl)sc1Cl`, the Potency is 15.8 µM (active).

`COc1ccccc1N1CCN(Cc2ccc(O)c3ncccc23)CC1`: the Potency was 0.562 µM (active).

Turning to `CC(=O)c1ccc(NC(=O)COC(=O)c2c3c(nc4ccccc24)/C(=C\c2cccs2)CCC3)cc1`, the Potency was 20 µM (active).

Regarding `CCOc1cc(CNCCO)cc(Br)c1OCc1ccccc1`, the Potency was 12.6 µM (active).

`COc1cccc2c1C(=N)c1c(O)c3c(c(O)c1C2=O)CC(O)(C(C)=O)CC3OC1CC(N)C(O)C(C)O1` (stereo unspecified): the Potency was 0.224 µM (active).

As for `CN(C)CCNCCCNc1c2ccccc2nc2cccc([N+](=O)[O-])c12`, the Potency is 0.0891 µM (active).

Take `O=C(c1ccco1)N1CCN(c2ncnc3scc(-c4cccs4)c23)CC1`: the “activity change, negative = inhibition” value is -20.8% (inactive).

Turning to `COc1ccc(OC)c(NC(=O)COC(=O)c2c3c(nc4ccccc24)CCCC3)c1`, the Potency is 3.16 µM (active).

In the case of `Cc1cc(SCC(=O)N/N=C/c2ccc(O)cc2O)c(C)cc1Br`, the Potency was 5.62 µM (active).

Turning to `CCC(=O)NC(=S)NNC(=O)c1ccc(OC)cc1`, the Potency is 15.8 µM (active).

For the compound `COc1cccc(/C=N/NC(=O)c2c(-c3ccccc3)noc2C)c1O`, the Potency is 0.708 µM (active).

For `OCCN1CCN(C2CCC(c3ccc(F)cc3)c3ccc(F)cc32)CC1` (stereo unspecified), the Potency was 25.1 µM (active).

In the case of `CCc1ccc(N(CC)C(=O)c2ccc3c(Cl)c4c(nc3c2)CCC4)cc1`, the Potency was 3.55 µM (active).

For `CC(=NNC(=O)c1ccncc1)c1ccc(O)cc1O`, the Potency is 12.6 µM (active).

`Cc1ccc2ccc3cccnc3c2n1`: the Potency was 4.47 µM (active).

On to `NS(=O)(=O)c1ccc(Nc2nc(-c3ccc(F)cc3)cs2)cc1`, for which the “activity change, negative = inhibition” value is -25.8% (inactive).

In the case of `O=c1cc(N2CCN(c3cccc(Cl)c3)CC2)[nH]c(=O)n1C1CCCCC1`, the Potency was 0.355 µM (active).

Take `O=C(Nc1ccccc1C(=O)Nc1nnc(C(F)(F)F)s1)c1ccccc1`: the Potency is 1.78 µM (active).

With `CCOC(=O)Cn1cc(C(=O)c2ccco2)c2ccccc21`, the “activity change, negative = inhibition” value was 2.65% (inactive).

Turning to `Cc1ccc(C(C)C)c(OCc2ccc(C(=O)N/N=C/c3ccc(O)c(O)c3)cc2)c1`, the Potency was 2.51 µM (active).

As for `NC(Cc1ccccc1)c1csc(Nc2ccc(C(F)(F)F)cn2)n1` (stereo unspecified), the Potency is 31.6 µM (active).

In the case of `Cc1cc2c(c(/C=C/C(=O)c3ccccc3)c1)OC1(C=C2)Oc2ccccc2C(=O)N1C` (stereo unspecified), the Potency is 25.1 µM (active).

For the compound `CC1=CC(C)(C)Nc2ccc(OC(=O)CN3C(=O)CCC3=O)cc21`, the Potency is 3.55 µM (active).

As for `Cc1cc(/C=N/n2c(COc3ccccc3)nc3ccccc3c2=O)c(O)c([N+](=O)[O-])c1`, the Potency is 7.94 µM (active).

`CC(C)(C)c1nnc(N/N=C/c2ccccc2O)n(N)c1=O`: the Potency was 0.891 µM (active).

Regarding `CCCCOc1ccc(C(=O)NNC(=S)NC(=O)CC)cc1`, the Potency was 2.82 µM (active).

For `CC[n+]1c(/C=C/c2c[nH]c3ccccc23)ccc2cc(C)ccc21`, the Potency was 7.94 µM (active).

Turning to `O=C(CCN1C(=O)C2CC=CCC2C1=O)Nc1nc(-c2ccc(F)c(F)c2)cs1` (stereo unspecified), the “activity change, negative = inhibition” value was -4.12% [at 57.5 µM] (inactive).

Regarding `CCN1CCN(C(c2ccc(C(F)(F)F)cc2)c2ccc3cccnc3c2O)CC1` (stereo unspecified), the Potency was 3.55 µM (active).

For `Cc1cc(C)cc(NC(=O)CSc2nc3nc(C)cc(C)c3c(=O)[nH]2)c1`, the Potency is 28.2 µM (active).

Consider `Cc1ccc(-c2cc(-c3ccccc3)nc(NN)n2)cc1`, for which the Potency is 35.5 µM (active).

As for `CCC(CC)C(=O)c1c[nH]c(C(=O)NCc2ccccn2)c1`, the “activity change, negative = inhibition” value is -10.4% [at 57.5 µM] (inactive).

Regarding `COc1cccc(/C=N/NC(=O)c2nc(-c3ccccc3)cc(-c3ccccc3)n2)c1O`, the Potency was 1 µM (active).

As for `CC(=NNC(=O)c1ccncc1)c1ccc2ccccc2c1O`, the Potency was 1.12 µM (active).

On to `O=C(N/N=C/c1ccc([N+](=O)[O-])o1)c1ccc2c(c1)OCO2`, for which the Potency is 14.1 µM (active).

Take `Nc1ccc2c(c1)OC1(CCCC1)O2`: the Potency is 0.316 µM (active).

Consider `O=S(=O)(Nc1cccc2cccnc12)c1ccccc1`, for which the Potency was 1.58 µM (active).

Consider `O=C(/C=C\c1ccccc1)NCC(=O)N/N=C/c1ccc(O)cc1O`, for which the Potency is 15.8 µM (active).

Take `CCOCCn1ccc2c(OCC(=O)Nc3ccc(OC)c(OC)c3)cccc2c1=O`: the “activity change, negative = inhibition” value was -16.3% (inactive).

With `O=C(NN=Cc1ccc(O)cc1O)c1ccccc1NS(=O)(=O)c1cccs1`, the Potency is 2.82 µM (active).

For the compound `C/C(=N\Nc1cc(N2CCOCC2)nc(C)n1)c1cccc([N+](=O)[O-])c1`, the “activity change, negative = inhibition” value is -16.7% (inactive).

Take `Cc1cc(C)n(-c2nc(NCCN(C)C)c3c4c(sc3n2)COC(C)(C)C4)n1`: the Potency is 3.16 µM (active).

Turning to `Cc1n(Cc2ccccc2)c2ccccc2[n+]1Cc1ccccc1`, the “activity change, negative = inhibition” value is -27.8% (inactive).

`Cc1ccc(-c2cc(C(=O)N/N=C/c3ccccc3O)n[nH]2)o1`: the Potency is 7.08 µM (active).

For the compound `CCCCC(=O)NC(c1ccco1)c1cc(Cl)c2cccnc2c1O` (stereo unspecified), the Potency was 3.55 µM (active).

Regarding `Oc1c(CN2CCCCC2)ccc2cccnc12`, the Potency is 6.31 µM (active).

Turning to `COc1ccc(CC(N)c2csc(Nc3ccc(C(=O)c4ccccc4)cc3)n2)cc1` (stereo unspecified), the “activity change, negative = inhibition” value is -34.6% (inactive).

`CCc1nc2ccc(C(=O)Nc3cc(-c4ccccc4)ccc3OC)cn2c1N(CC)CC(=O)N(C)C`: the Potency is 28.2 µM (active).

Regarding `COc1ccc(/C=N/Nc2cc(N3CCCC3)nc(N3CCCC3)n2)cc1`, the Potency is 3.16 µM (active).

As for `Cc1ncc(CO)c(/C=N/Nc2ccc(C(F)(F)F)cn2)c1O`, the Potency is 3.55 µM (active).

Take `C[C@@H]1C[C@@H]2O[C@H]2/C=C\C=C\C(=O)Cc2c(Cl)c(O)cc(O)c2C(=O)O1`: the Potency is 0.631 µM (active).

As for `C=CCc1cccc(/C=N/NC(=O)CCC(=O)Nc2ccc(F)cc2)c1O`, the Potency is 3.55 µM (active).

As for `CCc1nc2ccccc2c(C(=O)OCC(=O)Nc2cccc(S(=O)(=O)NC3=NCCCCC3)c2)c1C`, the Potency was 17.8 µM (active).

With `CC1CCCCN1S(=O)(=O)c1ccc(C(=O)Nc2nnc(-c3ccccc3Cl)o2)cc1` (stereo unspecified), the Potency is 2.51 µM (active).

Take `Cn1c(NCCN2CCCC2)nc2cc(-c3ccsc3)sc2c1=O`: the Potency is 28.2 µM (active).

Regarding `CC(=O)NC(C)c1cc(Cl)c2cccnc2c1O` (stereo unspecified), the Potency is 3.98 µM (active).

As to `CCC(O)(CC)C(=O)N/N=C/c1cc(Br)cc(Br)c1O`, the Potency was 17.8 µM (active).

Consider `O=C(N/N=C(\Cc1ncc[nH]1)c1ccccc1)c1ccncc1`, for which the Potency was 10 µM (active).

`N#C/C(=C\c1ccc([N+](=O)[O-])o1)c1nc2ccccc2[nH]1`: the Potency was 3.55 µM (active).

For `Cc1ccc(N2CC(C(=O)Nc3nccs3)CC2=O)cc1Cl` (stereo unspecified), the Potency is 2.24 µM (active).

Turning to `Cc1c(C(=O)NCc2ccc(C(F)(F)F)cc2)sc(=O)n1Cc1cccc(F)c1`, the “activity change, negative = inhibition” value is -26.9% [at 57.5 µM] (inactive).

As to `CCn1c2ccccc2c2cc(/C=C(/C#N)C(N)=S)ccc21`, the Potency was 0.447 µM (active).

On to `COc1ccc(N2CCN(C(=O)c3cc4c(C)nc5ccccc5c4o3)CC2)cc1`, for which the Potency is 25.1 µM (active).
